Source: PubChem BioAssay (Tox21)
Records with an inconclusive call do not appear. Calls of active or inactive are those of the source. Unless noted, calls follow the shape of the dose curve; as a rule, active = well fitted curve in the direction sought with a large enough effect in the repeat runs; inconclusive = weak or mixed curves; inactive = no such curve, though single readings can be large; an effect the other way counts as inactive or inconclusive.

How the values were obtained:
[1] = qHTS assay to identify small molecule antagonists of the estrogen related receptor (ERR) signaling pathway (AID 1224819;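 also: luminescence from an ERR-driven luciferase reporter measured with One-Glo reagent; series mostly up to about 46 µM; % is scaled to controls: 0 for no effect and ±100 for the full control effect; nearly all actives have a fitted effect of over 50% in size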)
Outline: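 LOPAC library screened for antagonism as reduced One-Glo luminescence in ERR reporter cells (2,000/well). Compounds were added after 6 h pre-incubation and left 18 h at 37C; reading followed a 30 min room-temperature reagent step.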

[2] = qHTS assay to identify small molecule agonists of the estrogen related receptor (ERR) signaling pathway (AID 1224820)
Outline: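 Following a 6 h settling period, 2,000 ERR cells per well receive DMSO-dissolved compounds by pin tool and incubate 18 h at 37 C; agonist activity is scored from One-Glo luminescence read 30 min post-addition.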

[3] = system: estrogen-related receptor alpha (ERRalpha) with PGC-1alpha coactivator, human; test: qHTS assay to identify small molecule antagonists of the estrogen related receptor signaling pathway with the pleiotropic PPARgamma coactivator (PGC) (AID 1224821; calls by dose curve;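 also: series mostly up to about 46 µM; % is scaled to controls: 0 for no effect and ±100 for the full control effect; lower luminescence signal means antagonism of PGC/ERR signalling; nearly all actives have a fitted effect of over 50% in size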)
Outline: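 Screening used NTP's PGC/ERR cells, dosed via pin tool with compound in DMSO alongside positive and negative controls. After 18 h at 37 C, One-Glo reagent sat 30 min at room temperature before luminescence detection.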

[4] = qHTS assay to identify small molecule agonists of the estrogen related receptor signaling pathway with the pleiotropic PPARgamma coactivator (PGC) (AID 1224823)
Outline: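 In this quantitative high-throughput screen, an 18 h, 37 C treatment of PGC/ERR cells with compounds in DMSO preceded a One-Glo luminescence read taken after 30 min at room temperature.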

[5] = qHTS assay to identify small molecule antagonists of the estrogen related receptor signaling pathway with the pleiotropic PPARgamma coactivator (PGC) cell viability counter screen (AID 1224822; also: series mostly up to about 46 µM; % is scaled to controls: 0 for no effect and ±100 for the full control effect)
Outline: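 Viability counter-screen read by fluorescence intensity after 30 min with CellTiter-Fluor at 37 C; PGC/ERR reporter cells were exposed to compounds for 17.5 h at 37 C following a 6 h preincubation.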

[6] = qHTS assay for small molecules that induce genotoxicity in human embryonic kidney cells expressing luciferase-tagged ATAD5 (AID 651632); also: % is scaled to controls: 0 for no effect and ±100 for the full control effect; nearly all actives have a fitted effect of over 15% in size
Outline: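 A rise in luciferase signal from ATAD5-tagged HEK293T cells marks genetic stress. Cells were exposed to compounds for 16 hr at 37C, 5% CO2, then luciferase was quantified after a 30 min room-temperature incubation with Amplite.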

[7] = qHTS assay for small molecule agonists of the p53 signaling pathway - cell viability (AID 651633; calls by dose curve;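 also: p53RE-bla HCT reporter cells with a stable beta-lactamase p53 reporter; series mostly up to about 83 µM; % is scaled to controls: 0 for no effect and ±100 for the full control effect; nearly all actives have a fitted effect of over 30% in size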)
Outline: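 p53RE-bla cells were treated with compound for 16 hours at 37 C. Cytotoxicity was then measured as CellTiter-Glo luminescence after 30 min at room temperature.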

[8] = qHTS assay for small molecules that induce genotoxicity in human embryonic kidney cells expressing luciferase-tagged ATAD5 - cell viability (AID 651634; calls by dose curve; also: % is scaled to controls: 0 for no effect and ±100 for the full control effect; nearly all actives have a fitted effect of over 25% in size)
Outline: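 Cytotoxicity counter-readout: after 15.5 hr compound treatment at 37C, live-cell protease activity in ATAD5-luciferase HEK293T cells measured by CellTiter-Fluor fluorescence, 30 min development at 37C.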

[9] = qHTS assay to test for compound auto fluorescence at 590 nm (red) in HepG2 cells (AID 720674); also: % is scaled to controls: 0 for no effect and ±100 for the full control effect
Outline: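 HepG2 cells, 2,000 per well in MEM with 10% FBS, attached overnight at 37 C, then got 23 nL compound or DMSO. After 1 hr at 37 C, 5% CO2, red fluorescence was read at 540/590 nm against Rose Bengal sodium as reference.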

[10] = qHTS assay to test for compound auto fluorescence at 535 nm (green) in HepG2 cells (AID 720675); also: % is scaled to controls: 0 for no effect and ±100 for the full control effect
[11] = qHTS assay to test for compound auto fluorescence at 460 nm (blue) in HEK293 cells (AID 720678); also: % is scaled to controls: 0 for no effect and ±100 for the full control effect
Outline: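 HEK293, 2,000 cells/well, 10% dialyzed FBS; attach 4-5 hr 37C; pin compound or DMSO; o/n 37C/5% CO2; fluorescence 405/460 nm; triamterene-equivalent units.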

[12] = qHTS assay to test for compound auto fluorescence at 590 nm (red) in HEK293 cells (AID 720679); also: % is scaled to controls: 0 for no effect and ±100 for the full control effect
Outline: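 Intensity at 540nm excitation and 590nm emission is reported as Rose Bengal sodium-equivalent autofluorescence. Measurements followed overnight exposure (37C, 5% CO2) of HEK293 cells, 2,000 per well, to 23 nL compound.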

[13] = qHTS assay to test for compound auto fluorescence at 535 nm (green) in HEK293 cells (AID 720680); also: % is scaled to controls: 0 for no effect and ±100 for the full control effect
[14] = qHTS assay to test for compound auto fluorescence at 460 nm (blue) in HEK293 cell free culture (AID 720681); also: % is scaled to controls: 0 for no effect and ±100 for the full control effect
Outline: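 Compounds were added to cell-free DMEM with 10% FBS and fluorescence read directly. The blue channel used 405 nm excitation and 460 nm emission, with triamterene as the reference fluorophore.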

[15] = qHTS assay to test for compound auto fluorescence at 590 nm (red) in HEK293 cell free culture (AID 720683); also: % is scaled to controls: 0 for no effect and ±100 for the full control effect
Outline: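 Cell-free wells of DMEM with 10% FBS received compound, and intrinsic fluorescence was read at excitation/emission 540/590 nm. Values expressed as equivalence to Rose Bengal sodium.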

[16] = qHTS assay to test for compound auto fluorescence at 590 nm (red) in HepG2 cell free culture (AID 720684); also: % is scaled to controls: 0 for no effect and ±100 for the full control effect
Outline: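 Rose Bengal sodium served as the reference for red signal. Test compounds were dispensed into serum-containing MEM (10% FBS) without cells, and plates were read at 540/590 nm.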

[17] = qHTS assay to test for compound auto fluorescence at 460 nm (blue) in HepG2 cell free culture (AID 720685); also: % is scaled to controls: 0 for no effect and ±100 for the full control effect
Outline: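 Cell-free plates of MEM plus 10% FBS received 23 nL compound or DMSO vehicle; blue-channel (405/460 nm) intensity scored against triamterene as reference fluorophore.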

[18] = qHTS assay to test for compound auto fluorescence at 535 nm (green) in HepG2 cell free culture (AID 720686); also: % is scaled to controls: 0 for no effect and ±100 for the full control effect
[19] = qHTS assay to test for compound auto fluorescence at 460 nm (blue) in HepG2 cells (AID 720687); also: % is scaled to controls: 0 for no effect and ±100 for the full control effect
Outline: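 HepG2 cells in MEM with 10% FBS, attached overnight at 37 C, were exposed to compound or DMSO for 1 hr at 37 C, 5% CO2. Blue fluorescence was read at 405/460 nm, with triamterene as reference fluorophore.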

[20] = qHTS assay to identify small molecule antagonists of the glucocorticoid receptor (GR) signaling pathway - cell viability counter screen (AID 720693); also: % is scaled to controls: 0 for no effect and ±100 for the full control effect; nearly all actives have a fitted effect of over 55% in size
[21] = qHTS assay for identifying genotoxic compounds that show differential cytotoxicity against isogenic chicken DT40 cell lines with known DNA damage response pathways - Rev3 mutant cell line (AID 743014); also: % is scaled to controls: 0 for no effect and ±100 for the full control effect; nearly all actives have a fitted effect of over 55% in size
[22] = qHTS assay for identifying genotoxic compounds that show differential cytotoxicity against isogenic chicken DT40 cell lines with known DNA damage response pathways - Rad54/Ku70 mutant cell line (AID 743015); also: % is scaled to controls: 0 for no effect and ±100 for the full control effect; nearly all actives have a fitted effect of over 60% in size
[23] = qHTS assay to identify small molecule antagonists of the androgen receptor (AR) signaling pathway - cell viability counter screen (AID 743033; also: % is scaled to controls: 0 for no effect and ±100 for the full control effect; nearly all actives have a fitted effect of over 45% in size)
[24] = qHTS assay to identify small molecule antagonists of the androgen receptor (AR) signaling pathway using the MDA cell line - cell viability counter screen (AID 743041; also: % is scaled to controls: 0 for no effect and ±100 for the full control effect; nearly all actives have a fitted effect of over 45% in size)
Outline: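 Cytotoxicity counter screen: MDA-kb2 AR-luc cells, compound + R1881, 16 h, 37C, 0% CO2; CellTiter-Fluor added at 15.5 h, fluorescence read after 30 min.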

[25] = qHTS assay to identify small molecule antagonists of the thyroid receptor (TR) signaling pathway - cell viability counter screen (AID 743064); also: % is scaled to controls: 0 for no effect and ±100 for the full control effect; nearly all actives have a fitted effect of over 50% in size
Outline: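 Fluorescence from CellTiter-Fluor, added after 23.5 h exposure at 37 °C, reported viability of GH3.TRE-Luc cells co-treated with compound and 1 nM T3. Measured in the same wells as the luciferase TR readout.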

[26] = system: thyroid hormone receptor (rat, GH3 cells); test: qHTS assay to identify small molecule agonists of the thyroid receptor (TR) signaling pathway (AID 743066; calls by dose curve; also: % is scaled to controls: 0 for no effect and ±100 for the full control effect)
[27] = molecular target: Estrogen receptor (Homo sapiens) (UniProt P03372); test: qHTS assay to identify small molecule antagonists of the estrogen receptor alpha (ER-alpha) signaling pathway (AID 743069; active = well fitted curve in the direction sought with a large enough effect in the signal ratio in the repeat runs, not every such curve was filed as active; the % refers to the signal ratio; also: % is scaled to controls: 0 for no effect and ±100 for the full control effect)
Outline: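 Beta-lactamase FRET fluorescence is read after 2 hr at room temperature with LiveBLAzer B/G substrate. Before that, ER-alpha-bla HEK293 cells sit 4 hr after plating, then receive compound plus 17beta-estradiol and incubate 18 hr at 37C.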

[28] = qHTS assay to identify small molecule antagonists of the estrogen receptor alpha (ER-alpha) signaling pathway - cell viability counter screen (AID 743074; calls by dose curve;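 also: HEK293 cells carrying ER-alpha-UAS-bla reporter stimulated with 17beta-estradiol; % is scaled to controls: 0 for no effect and ±100 for the full control effect; nearly all actives have a fitted effect of over 45% in size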)
[29] = molecular target: Estrogen receptor (Homo sapiens) (UniProt P03372); test: qHTS assay to identify small molecule agonists of the estrogen receptor alpha (ER-alpha) signaling pathway (AID 743075; calls by dose curve)
[30] = molecular target: Estrogen receptor (Homo sapiens) (UniProt P03372); test: qHTS assay to identify small molecule agonists of the estrogen receptor alpha (ER-alpha) signaling pathway using the BG1 cell line (AID 743079); also: potency is read from the fitted curve at half-maximal effect; nearly all actives have a fitted effect of over 20% in size
[31] = qHTS assay to identify small molecule antagonists of the estrogen receptor alpha (ER-alpha) signaling pathway using the BG1 cell line (AID 743080; calls by dose curve;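 also: BG1 cells stimulated with 17beta-estradiol alongside compound; series mostly up to about 70 µM; % is scaled to controls: 0 for no effect and ±100 for the full control effect; nearly all actives have a fitted effect of over 25% in size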)
Outline: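 BG1Luc4E2, endogenous ER-alpha, 4xERE-luc; 5 d charcoal-stripped FBS, phenol red free; 24 h plating; cpd + 17beta-estradiol 21.5 h, 37 C/5% CO2; CellTiter-Fluor viability 30 min, then ONE-Glo luciferase 30 min RT.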

[32] = qHTS assay to identify small molecule antagonists of the estrogen receptor alpha (ER-alpha) signaling pathway using the BG1 cell line - cell viability counter screen (AID 743081);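 also: compound given together with 17beta-estradiol as the ER stimulus; series mostly up to about 70 µM; % is scaled to controls: 0 for no effect and ±100 for the full control effect; nearly all actives have a fitted effect of over 45% in size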
Aromatase (Homo sapiens) = Aromatase (Homo sapiens) (UniProt P11511); test: qHTS assay to identify aromatase inhibitors (AID 743083); also: series mostly up to about 70 µM; % is scaled to controls: 0 for no effect and ±100 for the full control effect; nearly all actives have a fitted effect of over 55% in size
[33] = qHTS assay to identify aromatase inhibitors - cell viability counter screen (AID 743084)
[34] = molecular target: Aryl hydrocarbon receptor (Homo sapiens) (UniProt P35869); test: qHTS assay to identify small molecule that activate the aryl hydrocarbon receptor (AhR) signaling pathway (AID 743085)
Outline: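 Cell line HG2L7.5c1 (human hepatoma, 20× DRE-luc). Plated, 5 h 37C, compound/DMSO added, 24 h 37C. CellTiter-Fluor 30 min 37C → fluorescence; then ONE-Glo 30 min RT → luminescence.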

[35] = qHTS assay to identify small molecule that activate the aryl hydrocarbon receptor (AhR) signaling pathway - cell viability counter screen (AID 743086)
Outline: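 HepG2-AhR-luc (HG2L7.5c1) cells, 4000/well, treated 24 h at 37 C with compound; viability measured as CellTiter-Fluor fluorescence after 30 min in the same wells as the luciferase read.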

[36] = qHTS assay to identify small molecule phospholipidosis (PLD) inducers (AID 1259344; active = well fitted curve in the direction sought with a large enough effect; an effect the other way counts as inactive or inconclusive)
Outline: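 Read-out is LipidTOX Red fluorescence (ex 595/em 615) imaged in HepG2 cells after 24 h compound exposure at 37 C, with Hoechst nuclear counterstain (ex 352/em 461) allowing per-cell normalisation.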

[37] = molecular target: Nuclear receptor subfamily 1 group I member 2 (Rattus norvegicus) (UniProt Q9R1A7); test: Rat pregnane X receptor (rPXR) activation by small molecules, qHTS assay (AID 1346983); details: rPXR luciferase reporter cells, One-Glo luminescence, 24 h; max activation: active compounds read high
Outline: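 Cell-based rPXR activation assay: rPXR cells, 2,000 per well, rested 5hr at 37 C, then exposed to compounds in DMSO for 24 hr at 37 C. Luciferase activity read by One-Glo luminescence after 30 min at room temperature.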

Estrogen receptor (Homo sapiens), sequence (P03372 whole entry, looked up): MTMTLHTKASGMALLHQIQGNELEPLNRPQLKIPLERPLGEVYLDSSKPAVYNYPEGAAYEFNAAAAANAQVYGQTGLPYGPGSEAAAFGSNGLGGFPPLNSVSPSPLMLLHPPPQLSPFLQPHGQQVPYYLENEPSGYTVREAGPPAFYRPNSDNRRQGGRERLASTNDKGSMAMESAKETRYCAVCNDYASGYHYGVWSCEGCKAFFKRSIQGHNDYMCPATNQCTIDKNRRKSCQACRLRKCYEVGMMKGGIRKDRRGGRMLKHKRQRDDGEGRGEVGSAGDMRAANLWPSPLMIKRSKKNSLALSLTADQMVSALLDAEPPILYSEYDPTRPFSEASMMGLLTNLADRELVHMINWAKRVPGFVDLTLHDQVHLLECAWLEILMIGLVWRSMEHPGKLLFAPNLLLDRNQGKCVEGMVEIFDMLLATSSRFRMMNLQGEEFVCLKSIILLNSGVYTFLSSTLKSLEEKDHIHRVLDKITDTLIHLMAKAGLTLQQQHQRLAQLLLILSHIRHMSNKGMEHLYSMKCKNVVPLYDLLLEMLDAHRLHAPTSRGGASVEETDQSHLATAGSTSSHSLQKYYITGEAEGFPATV
Aryl hydrocarbon receptor (Homo sapiens), sequence (P35869 whole entry, looked up): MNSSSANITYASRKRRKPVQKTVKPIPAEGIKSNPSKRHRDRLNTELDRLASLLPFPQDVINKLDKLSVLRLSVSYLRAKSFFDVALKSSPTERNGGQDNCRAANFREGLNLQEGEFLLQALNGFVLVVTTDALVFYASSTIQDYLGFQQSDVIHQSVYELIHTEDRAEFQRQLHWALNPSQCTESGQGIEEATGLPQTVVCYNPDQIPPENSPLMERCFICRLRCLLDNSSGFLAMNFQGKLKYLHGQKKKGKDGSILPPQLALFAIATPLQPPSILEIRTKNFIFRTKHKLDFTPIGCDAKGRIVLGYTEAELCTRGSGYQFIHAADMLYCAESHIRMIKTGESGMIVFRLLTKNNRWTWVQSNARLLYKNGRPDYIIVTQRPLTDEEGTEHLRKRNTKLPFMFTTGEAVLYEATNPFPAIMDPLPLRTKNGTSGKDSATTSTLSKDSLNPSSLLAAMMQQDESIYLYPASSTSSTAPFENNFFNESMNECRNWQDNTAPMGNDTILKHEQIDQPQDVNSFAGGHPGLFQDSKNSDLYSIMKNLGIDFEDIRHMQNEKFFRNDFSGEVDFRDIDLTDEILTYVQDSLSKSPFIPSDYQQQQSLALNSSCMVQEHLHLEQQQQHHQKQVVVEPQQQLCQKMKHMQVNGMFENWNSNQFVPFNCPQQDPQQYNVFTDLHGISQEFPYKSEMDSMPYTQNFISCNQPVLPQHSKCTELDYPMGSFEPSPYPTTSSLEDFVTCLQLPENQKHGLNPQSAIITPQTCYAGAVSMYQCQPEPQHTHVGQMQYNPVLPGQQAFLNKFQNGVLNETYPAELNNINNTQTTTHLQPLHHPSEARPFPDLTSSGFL
Aromatase (Homo sapiens), sequence (P11511 whole entry, looked up): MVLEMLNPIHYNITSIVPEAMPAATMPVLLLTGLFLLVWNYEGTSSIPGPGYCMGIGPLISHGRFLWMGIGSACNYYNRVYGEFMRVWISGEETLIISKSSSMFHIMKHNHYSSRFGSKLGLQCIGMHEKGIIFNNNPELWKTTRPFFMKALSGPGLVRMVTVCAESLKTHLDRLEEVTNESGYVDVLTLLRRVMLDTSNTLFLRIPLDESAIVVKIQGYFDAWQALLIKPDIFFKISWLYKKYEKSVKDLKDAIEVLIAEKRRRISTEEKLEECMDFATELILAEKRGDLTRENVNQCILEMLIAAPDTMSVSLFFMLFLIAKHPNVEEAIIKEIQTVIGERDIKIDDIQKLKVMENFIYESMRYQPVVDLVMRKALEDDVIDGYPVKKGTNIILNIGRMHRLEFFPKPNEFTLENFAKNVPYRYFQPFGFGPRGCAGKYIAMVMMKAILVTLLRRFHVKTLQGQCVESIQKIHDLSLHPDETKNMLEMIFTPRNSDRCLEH
Nuclear receptor subfamily 1 group I member 2 (Rattus norvegicus), sequence (Q9R1A7 whole entry, looked up): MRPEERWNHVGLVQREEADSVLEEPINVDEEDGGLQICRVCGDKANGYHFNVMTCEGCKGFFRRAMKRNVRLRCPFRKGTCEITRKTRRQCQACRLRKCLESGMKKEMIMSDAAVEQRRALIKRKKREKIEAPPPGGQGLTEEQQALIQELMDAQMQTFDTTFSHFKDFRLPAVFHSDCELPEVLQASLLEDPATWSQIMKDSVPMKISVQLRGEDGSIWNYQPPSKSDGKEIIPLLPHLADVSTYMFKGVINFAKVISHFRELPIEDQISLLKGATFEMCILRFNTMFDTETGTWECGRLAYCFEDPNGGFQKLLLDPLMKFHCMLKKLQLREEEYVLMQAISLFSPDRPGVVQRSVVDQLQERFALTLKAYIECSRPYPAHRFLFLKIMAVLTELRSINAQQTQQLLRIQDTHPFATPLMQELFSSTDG

CCCCCCCCCCCCCC(=O)O[C@@H]1[C@@H](C)[C@@]2(O)[C@@H](C=C(CO)C[C@@]3(O)C(=O)C(C)=C[C@@H]23)C2C(C)(C)[C@@]21OC(C)=O (some centres not stated)
inactive: Potency [1] | Potency [3]
active: Potency [2] 8.72 nM | Potency [4] 6.71 nM

O=[N+]([O-])c1ccc2nc(N3CCNCC3)ccc2c1
inactive: Potency [1] | Potency [2] | Potency [3] | Potency [5] | Potency [4]

c1ccc(C2(c3ccccc3)CC2C2=NCCN2)cc1 (configuration not stated)
inactive: Potency [6] | Potency [7] | Potency [8] | outcome [9] | Potency [10] | Potency [11] | outcome [12] | Potency [13] | Potency [14] | outcome [15] | outcome [16] | Potency [17] | Potency [18] | Potency [19] | Potency [20] | Potency [21] | Potency [22] | Potency [23] | Potency [24] | Potency [25] | Potency [26] | Potency [27] | Potency [28] | Potency [29] | Potency [31] | Potency [32] | Potency (Aromatase (Homo sapiens)) | Potency [33] | Potency [34] | Potency [35] | Potency [1] | Potency [2] | Potency [3] | Potency [5] | Potency [4] | Potency [36] | max activation [37] -1.58%
active: Potency [30] 0.7 nM
